Screening data (PubChem BioAssay)
Only some compounds are listed: those with a hit (about 3.3% of all), similar ones and a draw of the others.
697 NFkB inh = inhibitors of the PMA/ionomycin-induced NF-kB reporter in 697 B cells | 697 B-cell NF-kB luciferase reporter, 16 h | inhibition, % at 4 µM | hit rate 0.33% among 330,000 | AID 435022; in the data active = inhibition above about 35%
Jurkat NFkB inh = lowers PMA/ionomycin-induced NF-kB signal in Jurkat cells; PMA/ionomycin-induced NF-kB luciferase reporter, luminescence; inhibition, % at 4 µM; hit rate 0.53% among 330,000; in the data active = inhibition above about 50%
Gli-Sufu antag = antagonists of Gli-Sufu signaling; Sufu-KO-LIGHT fibroblasts, Gli luciferase reporter luminescence; inhibition, % at 5 µM; hit rate 0.74% among 340,000; AID 588413;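 active = inhibition above about 55%, limit read from the data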;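 also: 0% = DMSO-treated cells and 100% = wells with medium but no cells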
SMARCA2 activ = activators of SMARCA2 function; MG213 cells, MMTV-luciferase reporter, dexamethasone, overnight; activation, % at 9.1 µM; hit rate 1% among 370,000; AID 652017; in the data active = activation above about 7.8%;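 also: 0% = vehicle wells and 100% = reference activator wells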
esBAF inh = inhibitors of esBAF chromatin remodeling in mouse ES cells; Bmi1-luciferase knock-in reporter, 24 h; 100% = twice the neutral-well signal; reporter increase, % at 12.5 µM; hit rate 2% among 350,000; AID 602393; in the data active = activation above about 40%;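 also: 0% = median of the plate's neutral control wells and 100% = double that signal; a rise in the Bmi1 reporter signal indicates esBAF inhibition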
Gli-Sufu confirm = Gli-SUFU antagonism confirmation, single concentration | hit rate 40% among 2,500 | inhibition, % at 5 µM | shares compounds with Gli-Sufu antag | Sufu-KO-LIGHT cells, Gli luciferase reporter, luminescence;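 active = mean inhibition at 5 µM reaching about 45%, limit read from the data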;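 also: plate controls were DMSO-treated cells for no effect and wells lacking cells for full effect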
SufuKO cytotox = cytotoxic in Gli-SUFU antagonist counter-screen; hit rate 32% among 2,500; shares compounds with Gli-Sufu antag; cytotoxicity, % at 5 µM; Sufu-KO-LIGHT cells cytotoxicity, ATP luminescence;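 active = mean cytotoxicity at 5 µM above about 25%, limit read from the data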;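 also: cells exposed to compound overnight for roughly 16 to 18 hours; plate controls were DMSO wells with cells for no effect and medium without cells for full effect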
Wnt3a counter = Wnt3a reporter inhibition counter-screen. shares compounds with Gli-Sufu antag. Wnt-LIGHT cells, Wnt3a-driven luciferase reporter, luminescence. inhibition, % at 6.25 µM. hit rate 20% among 2,500. AID 651995;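 active = mean inhibition above about 25%, limit read from the data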
Active calls of the source: *; nt = no result shown.

SMILES	697 NFkB inh	Jurkat NFkB inh	Gli-Sufu antag	SMARCA2 activ	esBAF inh	Gli-Sufu confirm	SufuKO cytotox	Wnt3a counter
Nn1c(SCC(=O)NC2CCS(=O)(=O)C2)nc2scc(-c3ccccc3)c2c1=O (stereo not given)	5	-4	50	2	0	23	-5	1
S=c1nc(-c2ccc(Br)cc2)oc2c1CCCC2	-103	-62	-12	0	nt	nt	nt	nt
COc1ccc2c(C)cc(SCC(=O)c3ccc4c(c3)OCO4)nc2c1	-4	-17	64*	-2	2	27	14	5
Cc1nnsc1C(=O)NC1CCCc2c1cnn2-c1ccc(C(C)(C)C)cc1 (stereo not given)	13	46	62*	-5	-18	59*	53*	-10
O=C(NCC[C@@H]1CC[C@@H](NC(=O)C2CCCC2)[C@H](CO)O1)c1cc(Cl)cc(Cl)c1	nt	nt	nt	nt	-1	nt	nt	nt
COc1cccc(/C=C2\CCc3ccccc3C2=O)c1	-243	-95	-13	3	42	nt	nt	nt
Cc1noc(C)c1S(=O)(=O)Nc1ccc2c(c1)C(=O)N([C@@H](C)CO)C[C@@H](C)[C@H](CN(C)Cc1ccc(C(=O)O)cc1)O2	nt	nt	nt	nt	-8	nt	nt	nt
CN1c2ccc(C3=CCCCC3)cc2[C@@H]2[C@@H](CCN2S(=O)(=O)c2ccccc2)[C@H]1CO	nt	nt	nt	nt	-5	nt	nt	nt
O=C(CSc1n[nH]c(=O)n1-c1ccccc1)N1CCOCC1	4	1	53	-4	-4	22	11	15
COc1ccc2[nH]c(=O)c(CN(Cc3ccco3)C(=O)c3ccccc3)cc2c1	6	8	95*	0	-5	26	3	-15
Cc1sc2ncnc(NCC3COc4ccccc4O3)c2c1C (stereo not given)	nt	nt	77*	-6	nt	72*	34*	17
C[C@H](CO)N1C[C@H](C)[C@@H](CN(C)C(=O)C2CCC2)Oc2cc(C3=CCCC3)ccc2S1(=O)=O	nt	nt	nt	nt	-3	nt	nt	nt
CCCC(=O)Nc1c2c(nn1-c1ccc(OC)cc1)CS(=O)C2 (stereo not given)	-17	3	51	-3	-11	8	18	0
O=C(c1ccc(-c2ccccc2)cc1)C1CCCN(Cc2ccncc2)C1 (stereo not given)	-9	5	52	-4	4	28	12	-39
COc1ccccc1CN1[C@@H]2Cn3c(ccc(C4=CCCCC4)c3=O)[C@H]1[C@@H](C(=O)N(C)C)[C@@H]2CO	nt	nt	nt	nt	0	nt	nt	nt
COCCNC(=O)C[C@H]1C[C@@H]2c3cc(NS(=O)(=O)c4ccccc4)ccc3O[C@@H]2[C@H](CO)O1	nt	nt	nt	nt	-6	nt	nt	nt
CC(NCC(O)COc1ccc(Br)cc1)c1ccccc1 (stereo not given)	7	1	58*	-3	2	14	2	-37
CCC(=O)Nc1ccc2c(c1)OC[C@@H](C)N(C(=O)COC)C[C@H](C)[C@@H](OC)CN(C)C2=O	nt	nt	nt	nt	-1	nt	nt	nt
CN1CCN(C(=S)NC(=O)c2ccc(C(C)(C)C)cc2)CC1	-22	20	60*	-1	nt	17	11	-63
Cc1nnsc1C(=O)NC1CCCc2c1cnn2-c1ccccc1F (stereo not given)	-20	9	51	-5	-11	45*	8	29*
C[C@H](CO)N1C[C@H](C)[C@H](CN(C)C(=O)C2CCC2)Oc2cc(C#Cc3ccncc3)ccc2S1(=O)=O	nt	nt	nt	nt	1	nt	nt	nt
CO[C@@H]1CN(C)C(=O)c2cc(NC(C)=O)ccc2OC[C@H](C)N(Cc2cccc(F)c2)C[C@H]1C	nt	nt	nt	nt	3	nt	nt	nt
O=C1N(c2cccc(Cl)c2)C(c2ccccc2)N2CCCN12 (stereo not given)	8	-8	-1	-2	nt	nt	nt	nt
CCN(CC)S(=O)(=O)c1ccc(N2CCN(c3ccccc3OC)CC2)c(N)c1	2	16	66*	-6	-17	78*	28*	32*
NS(=O)(=O)c1ccc(NC(=O)c2ccc3c(c2)CCCC3)cc1	-16	-39	-33	5	27	nt	nt	nt
SMILES	697 NFkB inh	Jurkat NFkB inh	Gli-Sufu antag	SMARCA2 activ	esBAF inh	Gli-Sufu confirm	SufuKO cytotox	Wnt3a counter
COc1ccc(C2=Nn3c(nnc3-c3ccccc3OC)SC2)cc1OCC1CC1	-75	-2	65*	5	-19	60*	65*	-105
COc1ccccc1NC(=O)Cn1cc(C(=O)c2ccco2)c2ccccc21	11	-5	56*	-5	-39	69*	38*	31*
O=C1C(C=Nc2ccccc2O)=C(O)c2ccccc21	-166	-75	15	8	-78	nt	nt	nt
CCN(CC)c1ccc(Nc2nc(N3CCOCC3)c3ccccc3n2)cc1	-47	34	67*	-6	-38	62*	31*	8
CCCCN(CCCC)c1nc(OC)nc(-n2nnc(C(C)=O)c2C)n1	-46	0	52	-1	-4	23	27*	-31
Cc1cc(C)n(C(C)CC(=O)Nc2ccc(-c3ccno3)cc2)n1 (stereo not given)	-27	1	56*	-3	0	16	-1	-16
Cn1c(=O)c2c(nc(CN3CCOCC3)n2CCN2CCOCC2)n(C)c1=O	5	6	-6	nt	-4	nt	nt	nt
CN(C)S(=O)(=O)c1ccc(S(=O)(=O)N2CCCC(C(=O)NC3CCCC3)C2)cc1 (stereo not given)	-8	16	70*	-2	20	28	33*	3
CC1(C)CC(N2CCN(Cc3ccccc3)CC2)=CC(=[N+]2CCCCC2)C1	-15	47	79*	-8	-24	85*	34*	39*
COc1ccccc1C(=O)Nc1ccc2oc(-c3ccc(F)cc3)nc2c1	-45	-33	95*	1	38	-12	16	-71
C[C@H]1CN([C@@H](C)CO)C(=O)c2cccc(NC(=O)C3CC3)c2O[C@H]1CN(C)C(=O)NC1CCCCC1	nt	nt	nt	nt	-3	nt	nt	nt
CC(=O)Nc1ccc(NC(=O)c2cccc(S(=O)(=O)N3CCCCCC3)c2)cc1	-7	-29	0	-2	4	nt	nt	nt
CCC(=O)Nc1ccc2c(c1)C(=O)N(C)[C@H]1CC[C@H](CC(=O)NCCCN(C)C)O[C@@H]1CO2	nt	nt	nt	nt	-3	nt	nt	nt
COc1ccc(N2CCN(C3CCCN(S(=O)(=O)c4ccc(C)cc4C)C3)CC2)cc1 (stereo not given)	-31	3	60*	-3	9	21	7	-17
CCC(=O)Nc1ccc2c(c1)C(=O)N(C)[C@H]1CC[C@@H](CC(=O)NCCc3ccccc3)O[C@@H]1CO2	nt	nt	nt	nt	-2	nt	nt	nt
CCCCCCc1ccc(-c2ccc(C#N)cc2)cc1	nt	nt	nt	5	nt	nt	nt	nt
